Reference: PubChem BioAssay AID1159580 (chemical genetic matrix, 2015)
In all, about 5,500 compounds went through this assay and about 2,000 (36%) were called active. Roughly 18% stayed inconclusive and do not appear here. Rule as the data show it: active = normalized growth mostly below about 0.91 (no sharp cut-off); inconclusive = no clear call, values can overlap the other calls; inactive = mostly above about 0.92. This is one part of the list.

Test: chemical genetic growth profiling, strain panel (AID 1159580);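 also: tested at 20 µM; growth read once vehicle control cultures reached saturation at 30 °C; 1 = growth at the plate median or of vehicle wells; lower values mean less growth of the strain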
Settings: growth OD

Measured: normalized growth

C[C@@H]1C[C@@H]([C@H](O)CC2CC(=O)NC(=O)C2)C(=O)[C@@H](C)C1
inactive: S. cerevisiae deletion strains, locus YOL012C, strain htz1 0.234
active: S. cerevisiae deletion strains, locus YJR075W, strain HOC1, stronger effect = lower value 0.0698 | S. cerevisiae deletion strains, locus YKL009W, strain mrt4, stronger effect = lower value 0.0696 | S. cerevisiae deletion strains, locus YKL068W, stronger effect = lower value 0.0541 | S. cerevisiae deletion strains, locus YKL085W, strain MDH1 (second series), stronger effect = lower value 0.0512 | S. cerevisiae deletion strains, locus YKL085W, strain MDH1, stronger effect = lower value 0.0512 | S. cerevisiae deletion strains, locus YKL160W, strain elf1, stronger effect = lower value 0.0661 | S. cerevisiae deletion strains, locus YKL190W, strain CNB1, stronger effect = lower value 0.0498 | S. cerevisiae deletion strains, locus YKR001C, strain vps1, stronger effect = lower value 0.0635 | S. cerevisiae deletion strains, locus YKR026C, strain gcn3, stronger effect = lower value 0.0607 | S. cerevisiae deletion strains, locus YKR091W, strain srl3, stronger effect = lower value 0.0583 | S. cerevisiae deletion strains, locus YLL001W, strain dnm1, stronger effect = lower value 0.0597 | S. cerevisiae deletion strains, locus YLL026W, stronger effect = lower value 0.0551 | S. cerevisiae deletion strains, locus YLL041C, strain sdh2, stronger effect = lower value 0.0553 | S. cerevisiae deletion strains, locus YLR027C, strain aat2, stronger effect = lower value 0.0609 | S. cerevisiae deletion strains, locus YLR039C, strain RIC1, stronger effect = lower value 0.0922 | S. cerevisiae deletion strains, locus YLR058C, strain SHM2, stronger effect = lower value 0.041 | S. cerevisiae deletion strains, locus YLR102C, strain apc9, stronger effect = lower value 0.0592 | S. cerevisiae deletion strains, locus YLR113W, strain HOG1, stronger effect = lower value 0.12 | S. cerevisiae deletion strains, locus YLR221C, strain rsa3, stronger effect = lower value 0.0588 | S. cerevisiae deletion strains, locus YLR258W, strain gsy2, stronger effect = lower value 0.0568 | S. cerevisiae deletion strains, locus YLR262C, strain YPT6 (second series), stronger effect = lower value 0.0723 | S. cerevisiae deletion strains, locus YLR262C, strain YPT6, stronger effect = lower value 0.108 | S. cerevisiae deletion strains, locus YLR268W, strain sec22, stronger effect = lower value 0.0667 | S. cerevisiae deletion strains, locus YLR320W, strain mms22, stronger effect = lower value 0.0766 | S. cerevisiae deletion strains, locus YLR330W, strain CHS5, stronger effect = lower value 0.0515 | S. cerevisiae deletion strains, locus YLR342W, strain FKS1 (second series), stronger effect = lower value 0.0688 | S. cerevisiae deletion strains, locus YLR342W, strain FKS1, stronger effect = lower value 0.0659 | S. cerevisiae deletion strains, locus YLR357W, strain rsc2, stronger effect = lower value 0.119 | S. cerevisiae deletion strains, locus YLR370C, strain arc18, stronger effect = lower value 0.0598 | S. cerevisiae deletion strains, locus YLR371W, strain rom2, stronger effect = lower value 0.0594 | S. cerevisiae deletion strains, locus YLR384C, strain iki3, stronger effect = lower value 0.0596 | S. cerevisiae deletion strains, locus YLR418C, strain cdc73, stronger effect = lower value 0.0977 | S. cerevisiae deletion strains, locus YML016C, strain PPZ1, stronger effect = lower value 0.055 | S. cerevisiae deletion strains, locus YML032C, strain rad52, stronger effect = lower value 0.0671 | S. cerevisiae deletion strains, locus YML120C, strain ndi1, stronger effect = lower value 0.0554 | S. cerevisiae deletion strains, locus YML124C, strain tub3, stronger effect = lower value 0.0568 | S. cerevisiae deletion strains, locus YMR058W, strain fet3, stronger effect = lower value 0.0596 | S. cerevisiae deletion strains, locus YMR078C, strain ctf18, stronger effect = lower value 0.0691 | S. cerevisiae deletion strains, locus YMR125W, strain sto1, stronger effect = lower value 0.0765 | S. cerevisiae deletion strains, locus YMR129W, stronger effect = lower value 0.0549 | S. cerevisiae deletion strains, locus YMR205C, strain PFK2, stronger effect = lower value 0.0823 | S. cerevisiae deletion strains, locus YMR223W, strain ubp8, stronger effect = lower value 0.065 | S. cerevisiae deletion strains, locus YMR231W, strain pep5, stronger effect = lower value 0.0689 | S. cerevisiae deletion strains, locus YMR263W, strain SAP30, stronger effect = lower value 0.0637 | S. cerevisiae deletion strains, locus YMR307W, strain GAS1, stronger effect = lower value 0.121 | S. cerevisiae deletion strains, locus YNL067W, strain RPL9B, stronger effect = lower value 0.0574 | S. cerevisiae deletion strains, locus YNL071W, strain lat1, stronger effect = lower value 0.0587 | S. cerevisiae deletion strains, locus YNL128W, strain TEP1, stronger effect = lower value 0.0594 | S. cerevisiae deletion strains, locus YNL153C, strain GIM3, stronger effect = lower value 0.0488 | S. cerevisiae deletion strains, locus YNL183C, strain NPR1, stronger effect = lower value -0.00319 | S. cerevisiae deletion strains, locus YNL209W, strain ssb2, stronger effect = lower value 0.0566 | S. cerevisiae deletion strains, locus YNL233W, strain BNI4, stronger effect = lower value 0.0543 | S. cerevisiae deletion strains, locus YNL248C, strain rpa49, stronger effect = lower value 0.0754 | S. cerevisiae deletion strains, locus YNL250W, strain rad50, stronger effect = lower value 0.0626 | S. cerevisiae deletion strains, locus YNL271C, strain bni1, stronger effect = lower value 0.0609 | S. cerevisiae deletion strains, locus YNL298W, strain CLA4, stronger effect = lower value 0.0597 | S. cerevisiae deletion strains, locus YNL307C, strain MCK1, stronger effect = lower value 0.0682 | S. cerevisiae deletion strains, locus YNL322C, strain KRE1 (second series), stronger effect = lower value 0.0709 | S. cerevisiae deletion strains, locus YNL322C, strain KRE1, stronger effect = lower value 0.0498 | S. cerevisiae deletion strains, locus YNR049C, strain mso1, stronger effect = lower value 0.0539 | S. cerevisiae deletion strains, locus YNR052C, strain pop2, stronger effect = lower value 0.0603 | S. cerevisiae deletion strains, locus YOL006C, strain TOP1, stronger effect = lower value 0.0855 | S. cerevisiae deletion strains, locus YOL147C, strain pex11, stronger effect = lower value 0.0565 | S. cerevisiae deletion strains, locus YOR001W, strain rrp6, stronger effect = lower value 0.0676 | S. cerevisiae deletion strains, locus YOR061W, strain CKA2, stronger effect = lower value 0.0412 | S. cerevisiae deletion strains, locus YOR069W, strain VPS5, stronger effect = lower value 0.0494 | S. cerevisiae deletion strains, locus YOR070C, strain gyp1, stronger effect = lower value 0.056 | S. cerevisiae deletion strains, locus YOR080W, strain dia2, stronger effect = lower value 0.0619 | S. cerevisiae deletion strains, locus YOR083W, strain WHI5, stronger effect = lower value 0.0654 | S. cerevisiae deletion strains, locus YOR106W, strain vam3, stronger effect = lower value 0.0681 | S. cerevisiae deletion strains, locus YOR136W, strain idh2, stronger effect = lower value 0.0689 | S. cerevisiae deletion strains, locus YOR144C, strain elg1, stronger effect = lower value 0.0565 | S. cerevisiae deletion strains, locus YOR184W, strain ser1, stronger effect = lower value 0.0727 | S. cerevisiae deletion strains, locus YOR231W, strain MKK1, stronger effect = lower value 0.111 | S. cerevisiae deletion strains, locus YOR265W, strain rbl2, stronger effect = lower value 0.0548 | S. cerevisiae deletion strains, locus YOR270C, strain vph1, stronger effect = lower value 0.1 | S. cerevisiae deletion strains, locus YOR290C, strain snf2, stronger effect = lower value 0.0637 | S. cerevisiae deletion strains, locus YOR316C, strain cot1, stronger effect = lower value 0.0575 | S. cerevisiae deletion strains, locus YPL051W, strain arl3, stronger effect = lower value 0.0621 | S. cerevisiae deletion strains, locus YPL055C, strain LGE1, stronger effect = lower value 0.0743 | S. cerevisiae deletion strains, locus YPL078C, strain atp4, stronger effect = lower value 0.0696 | S. cerevisiae deletion strains, locus YPL106C, strain sse1, stronger effect = lower value 0.0938 | S. cerevisiae deletion strains, locus YPL240C, strain hsp82, stronger effect = lower value 0.0556 | S. cerevisiae deletion strains, locus YPL241C, strain CIN2, stronger effect = lower value 0.0514 | S. cerevisiae deletion strains, locus YPL256C, strain CLN2, stronger effect = lower value 0.112 | S. cerevisiae deletion strains, locus YPR119W, strain clb2, stronger effect = lower value 0.0611 | S. cerevisiae deletion strains, locus YPR141C, strain kar3, stronger effect = lower value 0.0644 | S. cerevisiae deletion strains, locus YPR163C, strain tif3, stronger effect = lower value 0.0667 | S. cerevisiae deletion strains, locus YPR167C, strain met16, stronger effect = lower value 0.0591 | S. cerevisiae deletion strains, strain wtn01, stronger effect = lower value 0.0603 | S. cerevisiae strains, strain wild type, stronger effect = lower value 0.0494
